Records with an inconclusive call do not appear. Activity calls are given as the source filed them. Calls come from the whole dose curve; as a rule, active = well fitted curve in the direction sought with a large enough effect; inconclusive = small, poorly fitted or top-dose-only effect, or another doubt; inactive = no such curve, though single readings can be large; an effect the other way counts as inactive or inconclusive.
Experiments:
[1] = target: Cellular tumor antigen p53 (Homo sapiens) (UniProt P04637); assay: Primary qHTS for small molecule compounds that upregulate eGFP-tagged delta133p53alpha (in N-terminal) cells. (AID 2060322); details: NCI-H358 eGFP-delta133p53alpha fluorescence, 24 h; activation: stronger effect = higher value;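 note: series mostly up to about 56 µM; 0% = DMSO vehicle and 100% = reference activator; nearly all actives have a fitted effect of over 75% in size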
Summary of the method: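 NCI-H358 cells pre-induced 24 h with 10 ng/ml doxycycline to express N-terminal eGFP-delta133p53alpha, then dosed 24 h at 37C without doxycycline; fixed, Hoechst-stained, GFP intensity by laser scanning cytometry, normalized to DMSO (0%) and 57.5 uM 5-azacytidine (100%).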

[2] = target: Aldehyde dehydrogenase, mitochondrial (Homo sapiens) (UniProt P05091); assay: qHTS for Inhibitors of the Aldehyde Dehydrogenase Family (ALDH2) Primary screen (AID 2061308);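 note: plate controls were vehicle for no effect and reference inhibitor for full effect; nearly all actives have a fitted effect of over 55% in size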
[3] = target: Retinaldehyde dehydrogenase 3 (Homo sapiens) (UniProt P47895); assay: qHTS for Inhibitors of the Aldehyde Dehydrogenase Family (ALDH1A3) Primary screen (AID 2061315);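 note: plate controls were DMSO vehicle for no effect and reference inhibitor for full effect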

Chain of Cellular tumor antigen p53 (Homo sapiens) (P04637 whole entry, looked up): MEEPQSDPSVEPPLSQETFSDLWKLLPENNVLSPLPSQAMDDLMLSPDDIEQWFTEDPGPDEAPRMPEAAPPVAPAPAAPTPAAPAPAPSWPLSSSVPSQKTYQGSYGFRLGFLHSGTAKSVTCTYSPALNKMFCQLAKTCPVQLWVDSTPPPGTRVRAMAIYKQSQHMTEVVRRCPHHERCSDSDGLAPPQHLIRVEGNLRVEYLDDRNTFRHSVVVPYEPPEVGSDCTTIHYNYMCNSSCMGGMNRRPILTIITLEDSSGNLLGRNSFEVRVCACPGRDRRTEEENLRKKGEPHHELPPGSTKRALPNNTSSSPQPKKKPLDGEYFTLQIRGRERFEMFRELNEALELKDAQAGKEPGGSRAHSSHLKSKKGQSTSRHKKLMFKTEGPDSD

COc1ccccc1C(=O)Nc1cccc(NC(=O)c2cccc(C)c2)c1
inactive: activation [1] -11.7% | Potency [2] | Potency [3]

CC(C(=O)O)c1ccc(/C=C2\CCCCC2=O)cc1 (stereo unspecified)
inactive: activation [1] -13.4% | Potency [2] | Potency [3]

C/C(=C/C=C\C=C\Cc1cnco1)[C@@H](O)C(C)(C)C(N)=O
inactive: activation [1] -11.5% | Potency [2] | Potency [3]

CCC(C)C(=O)O[C@H]1[C@@H](O[C@H]2O[C@H](CO)[C@@H](O)[C@H](O)[C@H]2O)O[C@H](CO)[C@@H](O)[C@@H]1O (stereo partly specified)
inactive: activation [1] 13.7% | Potency [2] | Potency [3]

C/C=C1/[C@H](O[C@@H]2O[C@H](CO)[C@@H](O)[C@H](O)[C@H]2O)OC=C(C(=O)OC)[C@H]1CC(=O)OCCc1ccc(O)c(O)c1
inactive: activation [1] 5.34% | Potency [2] | Potency [3]

C/C=C(\C)C(=O)OC[C@H]1O[C@@H](O[C@H]2[C@@H](O[C@H]3O[C@H](COC(=O)/C(C)=C/C)[C@@H](O)[C@H](O)[C@H]3O[C@@H]3O[C@H](COC(=O)/C(C)=C/C)[C@@H](O)[C@H](OC(=O)/C(C)=C/C)[C@H]3O)O[C@H](COC(=O)/C(C)=C/C)[C@@H](O)[C@@H]2O)[C@H](O)[C@@H](O)[C@@H]1O
inactive: activation [1] -15.3% | Potency [2] | Potency [3]

CC1(C)CC[C@]2(C(=O)O[C@@H]3O[C@H](CO)[C@@H](O)[C@H](O)[C@H]3O)CC[C@]3(C)C(=CCC4[C@@]5(C)C[C@@H](O)[C@H](O)[C@@](C)(CO)C5[C@H](O)C[C@]43C)C2[C@@H]1O (stereo partly specified)
inactive: activation [1] -5.34% | Potency [2] | Potency [3]

Source: PubChem BioAssay (NCATS)
